Shn3 inh set2 = reduction of Shn3 3'UTR firefly luciferase signal, primary screen, Schnurri-3 inhibitor project, cell-based, Clone20 osteoblasts, set 2; Clone20 osteoblast Shn3 3'UTR firefly luciferase, 24 h; inhibition, % at 12.5 µM; 360,000 tested, 0.52% active;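 active = mean inhibition of at least 75% with every replicate also reaching 75%; inconclusive = mean inhibition at least 75% but some replicate below; inactive = mean inhibition below 75%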;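 note: 0% = median of neutral control wells and 100% = pilot-screen positive control compound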
KKLEB tox = cytotoxicity in KKLEB CF airway cells, primary screen, cytotoxicity control for CF NF-kB inhibitor project, cell-based, uHTS, fluorescence assay plates; KKLEB CF airway cells viability, ATPlite luminescence, overnight; stronger effect = lower value; cells stimulated with P. aeruginosa culture filtrate; activity change (cytotoxicity), % at 5 µM; 360,000 tested, 0.36% active; AID 602141, 2011;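 active = corrected activity change at or below -50% at 5 µM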
LGR2 inh = inhibitors of bursicon-induced LGR2 CRE-luciferase signal, primary screen, cell-based, HEK293, CRE-luciferase reporter, bursicon stimulation; Drosophila bursicon receptor LGR2 (rickets); bursicon-stimulated, 4 h; inhibition, % at 9.99 µM; 380,000 tested, 0.35% active; AID 720647, 2013;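 active = drop in luminescence signal, shown as inhibition above about 50% in the replicate tests, limit read from the data, passing the limit was not always enough; inconclusive = probably only some replicates passing the limit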;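 note: agonist challenge used bursicon conditioned medium at about half maximal strength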
PAX8 reporter = inhibitors of PAX8-driven TPO luciferase reporter, primary screen, RMG-I cells, single concentration; AID 652154, 2013; 360,000 tested, 1.2% active; SteadyGlo, 24 h; inhibition, % at 12.6 µM;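 active = mean replicate inhibition at least 60% with every replicate also reaching 60%; inconclusive = only one of the two criteria is met; inactive = mean below 60% and not all replicates reaching 60%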;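 note: luciferase light reporting Pax8 driven TPO promoter activity; plate controls were median of neutral control wells for no effect and mitoxantrone controls for full effect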
CF NFkB block = inhibitors of PAF-induced NF-kB signaling, primary screen, cell-based, GFP fluorescence, uHTS | 360,000 tested, 0.86% active | inhibition, % at 5 µM | AID 588850, 2011 | KKLEB NF-kB-GFP reporter, GFP fluorescence overnight;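 active = at least 50% inhibition at 5 µM, scaled per plate between neutral and stimulator controls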;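 note: PAF is a Pseudomonas aeruginosa culture filtrate used as stimulus; plate controls were PAF-stimulated DMSO wells for no effect and unstimulated DMSO wells for full effect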
EWS-Fli block = EWS/Fli-driven NR0B1 reporter inhibitors, primary screen, A673 cells, NR0B1 luciferase, luminescence, MLPCN library; AID 651661, 2012; 350,000 tested, 0.67% active; inhibition, % at 12.6 µM; viability-normalised;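 active = mean inhibition of at least 50% after viability correction, with every replicate also passing that limit; inconclusive = mean reaches 50% but only one of two replicates passes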;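 note: firefly luciferase signal divided by Alamar Blue viability fluorescence both relative to DMSO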
CF NFkB inh conf = inhibitors of PAF-induced NF-kB signaling, retest, confirmation, cell-based, GFP fluorescence, single concentration | shares compounds with CF NFkB block | KKLEB CF airway cells, overnight | inhibition, % at 5 µM | 1,300 tested, 64% active | AID 602472, 2012; in the data active = inhibition above about 40%;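 note: stimulus PAF is a Pseudomonas aeruginosa filtrate and not platelet activating factor; plate controls were DMSO wells with stimulus for no effect and unstimulated DMSO wells for full effect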
The depositor's hits bear a star; ? = inconclusive; · = not tested or not shown; ! = not active in a repeat. Most compounds without a hit are left out; they make up all but 2% or so of the library.

SMILES | Shn3 inh set2 | KKLEB tox | LGR2 inh | PAX8 reporter | CF NFkB block | EWS-Fli block | CF NFkB inh conf
COCC(=O)N(C)C[C@@H]1Oc2ncc(-c3ccc(F)cc3)cc2C(=O)N([C@@H](C)CO)C[C@@H]1C | · | · | -11 | · | · | 1 | ·
c1nc(NCc2ccc3c(c2)OCO3)c2cc(-c3ccoc3)ccc2n1 | -3 | -30 | ? | -29 | 82* | -36 | 92*
N#C[C@@H]1[C@H](c2ccccc2)[C@H](CO)N1S(=O)(=O)Cc1ccccc1 | · | · | -5 | -18 | · | 1 | ·
C[C@H]1CN([C@@H](C)CO)C(=O)c2c(c3ccccc3n2C)-c2ccccc2CO[C@H]1CN(C)C(=O)C1CC1 | · | · | 7 | -2 | · | -4 | ·
Cc1cccc(NS(=O)(=O)c2ccc(-c3cnc(C4CC4)o3)cc2)c1C | 29 | 11 | -5 | 75* | 52* | · | 87*
O=C(CCl)N1N=C(c2ccco2)CC1c1cccs1 (centres undefined) | -4 | -20 | · | · | 58* | · | 27
CCCNC(=O)N1CC2(CN(S(=O)(=O)CC)C2)c2c([nH]c3cc(OC)ccc23)[C@@H]1CO | · | · | 0 | · | · | -5 | ·
C=C(C)[C@@H]1C2=CC(C(=O)OC)=C(C[C@H](C(=C)C)[C@H]3O[C@H]3C3=C[C@H]1OC3=O)O2 | 98* | -37 | · | · | 69* | 57* | -15
C[C@@H]1CN([C@@H](C)CO)C(=O)CCCn2cc(nn2)CO[C@@H]1CN(C)C(=O)CCC(F)(F)F | · | · | 6 | -1 | · | -2 | ·
Cc1ncc(CO)c2c1Oc1nc(-c3ccccc3F)nc(SCC(=O)N(C)c3ccccc3)c1C2 | 26 | -28 | · | · | 94* | · | 96*
O=C(c1ccccc1F)N1CC(=O)N2[C@H](CO)[C@H](c3ccc(-c4ccc(F)cc4)cc3)[C@@H]2C1 | · | · | -3 | -8 | · | -8 | ·
c1ccc(CNc2ncnc3ccccc23)cc1 | 84 | -12 | 29 | -26 | 50*! | 5 | 41*
CCOC(=O)c1c(-c2ccccc2)csc1NC(=O)c1ccc(S(=O)(=O)N2CC(C)OC(C)C2)cc1 (centres undefined) | 14 | -20 | · | · | 19 | · | ·
COC(=O)C(=Cc1ccccc1[N+](=O)[O-])C(=O)OC | 39 | -2 | 4 | 11 | 59* | 0 | 10
Cn1c(=O)c2c(nc(Oc3ccc4ccccc4c3)n2C)n(C)c1=O | 6 | -9 | 21 | · | 55* | · | 69*
Cc1cccc2c1NC(=O)/C2=C\C(=O)c1cccs1 | 16 | -42 | · | · | 74* | · | 47*
O=C(NC1CCCC(C(F)(F)F)C1)c1ccc([N+](=O)[O-])o1 (centres undefined) | 46 | -16 | 11 | 76* | 92* | 22 | 53*
COCC(=O)N(C)C[C@H]1[C@H](c2ccccc2)[C@@H](CO)N1C(=O)NC(C)C | · | · | -7 | 3 | · | 6 | ·
CN1C(=O)c2cc(NC(=O)Cc3cccs3)ccc2OC[C@H]2O[C@H](CC(=O)NCCCN3CCOCC3)CC[C@H]21 | · | · | -7 | -10 | · | 0 | ·
c1cc(-c2cnc3cccnn23)c2cccnc2c1 | 5 | -21 | · | -18 | 75* | 3 | 51*
O=C1NC[C@H](Cc2ccc(O)cc2)N(C[C@@H]2CCCN2C[C@H](Cc2ccccc2)N2C[C@H](Cc3ccc(O)cc3)N(CC3CCCCC3)C(=O)C2=O)C1=O | · | · | -5 | -7 | · | 6 | ·
C[C@@H]1CN([C@@H](C)CO)C(=O)c2cccc(NC(=O)c3ccc(-c4nccs4)cc3)c2O[C@H]1CN(C)S(=O)(=O)c1ccccc1 | · | · | -8 | -13 | · | -12 | ·
CC(C)Cn1c(C(C)C)nc([N+](=O)[O-])c1S(=O)(=O)c1ccc(F)cc1 | 19 | -36 | · | 60 | 58* | · | 5
COCC(=O)N1[C@@H]2CN(C(=O)c3ccccc3)c3ccccc3[C@@H]2[C@@H]1CO | · | · | 16 | -20 | · | 4 | ·
Cc1ccc(/C=[N+](\[O-])c2ccc(N(C)C)cc2)c2nsnc12 | ? | -24 | -63 | 16 | 68* | -24 | -68
SMILES | Shn3 inh set2 | KKLEB tox | LGR2 inh | PAX8 reporter | CF NFkB block | EWS-Fli block | CF NFkB inh conf
Fc1cccc(Cl)c1/C=N/Nc1c(Cl)cncc1Cl | 1 | -13 | -2 | -51 | 53* | · | 67*
CC(C)NC(=O)Nc1ccc2c(c1)CC(=O)N([C@@H](C)CO)C[C@H](C)[C@@H](CN(C)C(=O)Nc1ccccc1)O2 | · | · | 4 | 2 | · | -8 | ·
CC(C)CC(NC(=O)CCC(=O)OCC(=O)[C@@]1(O)CCC2[C@@H]3CCC4=CC(=O)C=C[C@]4(C)C3[C@@H](O)C[C@@]21C)C(=O)O (some centres undefined) | 7 | 30 | -4 | 25 | 83* | 4 | 19
CO[C@H](CN(C)C(=O)c1ccc2c(c1)OCO2)[C@H](C)CN([C@@H](C)CO)S(=O)(=O)c1ccc(F)cc1 | · | · | -14 | · | · | 1 | ·
O=C(C[C@@H]1C[C@@H]2c3cc(NC(=O)C4CCC4)ccc3O[C@@H]2[C@@H](CO)O1)NCC1CC1 | · | · | -6 | 16 | · | 4 | ·
CC(C)C[C@H]1CNC(=S)N1C[C@H]1CCCN1C[C@H](Cc1ccccc1)N1C[C@H](Cc2ccc(O)cc2)N(CCc2ccccc2)C1=S | -4 | -11 | 12 | -22 | 66* | 0 | 31
COc1ccc(-c2csc(NC3OC(=O)c4c3ccc(OC)c4OC)n2)cc1OC (centres undefined) | · | -13 | · | 9 | 77* | 44 | 87*
Cc1noc(C)c1NC(=O)Nc1ccc2c(c1)CC(=O)N([C@@H](C)CO)C[C@@H](C)[C@@H](CN(C)C(=O)Nc1ccc(C(F)(F)F)cc1)O2 | · | · | 20 | · | · | 5 | ·
O=C(c1cccc(F)c1)N1CC(=O)N2[C@H](CO)[C@@H](c3ccc(-c4ccccc4F)cc3)[C@@H]2C1 | · | · | 5 | -3 | · | -1 | ·
COc1ccc(-c2cn[nH]c2-c2ccc(OCc3ccc([N+](=O)[O-])cc3)cc2O)cc1 | 66 | 2 | 42 | -15 | 70* | 0 | 82*
Cc1ccc(S(=O)(=O)N(C)C[C@H]2Oc3ccc(NS(C)(=O)=O)cc3C(=O)N([C@H](C)CO)C[C@@H]2C)cc1 | · | · | -9 | · | · | -3 | ·
Cc1cccc(C(=O)NC(=S)Nc2ccc(Cc3ccncc3)cc2)c1 | 18 | 7 | · | -38 | 5 | · | ·
CCOC(=O)c1ccc(-n2[nH]c(-c3ccccc3)cc2=O)cc1 | -18 | -48 | · | · | 64* | · | 76*
COc1ccc([N+](=O)[O-])c(C=CC(=O)c2ccccn2)c1 | -2 | -29 | -5 | -40 | 91* | 23 | -59
